# From article PMC8384837, “Expanding the binding specificity for RNA recognition by a PUF domain”
# Positions count from the first letter of the chain named.
# Tests used:
# Assay in all cases: yeast three-hybrid, YBZ-1, SC-Leu-His + 0.5 mM 3-AT, 4 days
# Settings in all cases: tags: N-Gal4 AD-HA kept; label: inside an RPR1-promoter hybrid RNA with tandem MS2 sites; ssRNA
# PUM1 PUF domain R8-CWR = PUM1 PUF domain R8-CWR (Homo sapiens, UniProt Q14671 828-1176, N1122C;Y1123W;Q1126R)
# Summary of the method: (§1)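 Matching RNA elements and Pumilio-1 PUF domain libraries, randomized at the three base-contacting residues of every repeat, were co-expressed from a centromeric plasmid in strain YBZ-1 (LexA–MS2 coat fusion, HIS3 reporter). The repeat regions were PCR-amplified and Illumina-sequenced from cells grown four days on SC-Leu (input) or SC-Leu-His + 0.5 mM 3-AT (selection). The interaction score is the log change in variant frequency from input to selection. It is computed in log2, with a pseudocount of 1 for absent variants.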
# PUM1 PUF domain R8-KYV = PUM1 PUF domain R8-KYV (Homo sapiens, UniProt Q14671 828-1176, N1122K;Q1126V)
# Summary of the method: as §1
# PUM1 PUF domain R1-RRV = PUM1 PUF domain R1-RRV (Homo sapiens, UniProt Q14671 828-1176, S863R;Q867V)
# Summary of the method: as §1
# PUM1 PUF domain R3-MRA = PUM1 PUF domain R3-MRA (Homo sapiens, UniProt Q14671 828-1176, C935M;Q939A)
# Summary of the method: as §1
# PUM1 PUF domain R2-SWW = PUM1 PUF domain R2-SWW (Homo sapiens, UniProt Q14671 828-1176, N899S;Y900W;Q903W)
# Summary of the method: as §1
# PUM1 PUF domain R7-VER = PUM1 PUF domain R7-VER (Homo sapiens, UniProt Q14671 828-1176, S1079V;N1080E;E1083R)
# Summary of the method: as §1
# PUM1 PUF domain R4-MNR = PUM1 PUF domain R4-MNR (Homo sapiens, UniProt Q14671 828-1176, N971M;H972N;Q975R)
# Summary of the method: as §1
# PUM1 PUF domain R4-PYE = PUM1 PUF domain R4-PYE (Homo sapiens, UniProt Q14671 828-1176, N971P;H972Y;Q975E)
# Summary of the method: as §1
# PUM1 PUF domain R6-KYR = biological target: T1, PUM1 PUF domain R6-KYR (Homo sapiens, UniProt Q14671 828-1176, N1043K;Q1047R)
# T1 sequence: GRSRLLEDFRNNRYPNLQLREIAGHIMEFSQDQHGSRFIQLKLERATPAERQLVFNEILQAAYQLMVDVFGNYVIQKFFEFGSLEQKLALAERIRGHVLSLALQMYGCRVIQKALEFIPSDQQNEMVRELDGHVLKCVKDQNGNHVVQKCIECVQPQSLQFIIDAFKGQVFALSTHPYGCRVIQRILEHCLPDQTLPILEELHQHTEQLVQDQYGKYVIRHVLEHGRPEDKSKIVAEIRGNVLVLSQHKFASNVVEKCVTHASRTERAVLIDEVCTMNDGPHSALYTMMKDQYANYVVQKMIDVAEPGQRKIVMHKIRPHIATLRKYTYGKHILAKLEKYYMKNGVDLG
# Summary of the method: as §1
# PUM1 PUF domain R3-VNV = PUM1 PUF domain R3-VNV (Homo sapiens, UniProt Q14671 828-1176, C935V;R936N;Q939V)
# Summary of the method: as §1
# PUM1 PUF domain R8-KWR = PUM1 PUF domain R8-KWR (Homo sapiens, UniProt Q14671 828-1176, N1122K;Y1123W;Q1126R)
# Summary of the method: as §1
# PUM1 PUF domain R5-LYE = PUM1 PUF domain R5-LYE (Homo sapiens, UniProt Q14671 828-1176, C1007L;R1008Y;Q1011E)
# Summary of the method: as §1
# PUM1 PUF domain R8-EWR = PUM1 PUF domain R8-EWR (Homo sapiens, UniProt Q14671 828-1176, N1122E;Y1123W;Q1126R)
# Summary of the method: as §1
# PUM1 PUF domain R6-GWM = biological target: T2, PUM1 PUF domain R6-GWM (Homo sapiens, UniProt Q14671 828-1176, N1043G;Y1044W;Q1047M)
# T2 sequence: T1 sequence with K216G, Y217W, R220M
# Summary of the method: as §1
# PUM1 PUF domain R5-RAP = PUM1 PUF domain R5-RAP (Homo sapiens, UniProt Q14671 828-1176, C1007R;R1008A;Q1011P)
# Summary of the method: as §1
# PUM1 PUF domain R5-SGK = PUM1 PUF domain R5-SGK (Homo sapiens, UniProt Q14671 828-1176, C1007S;R1008G;Q1011K)
# Summary of the method: as §1
# PUM1 PUF domain R5-KSR = PUM1 PUF domain R5-KSR (Homo sapiens, UniProt Q14671 828-1176, C1007K;R1008S;Q1011R)
# Summary of the method: as §1
# PUM1 PUF domain R5-DWH = PUM1 PUF domain R5-DWH (Homo sapiens, UniProt Q14671 828-1176, C1007D;R1008W;Q1011H)
# Summary of the method: as §1
# PUM1 PUF domain R8-KYA = PUM1 PUF domain R8-KYA (Homo sapiens, UniProt Q14671 828-1176, N1122K;Q1126A)
# Summary of the method: as §1
# PUM1 PUF domain R5-RKV = PUM1 PUF domain R5-RKV (Homo sapiens, UniProt Q14671 828-1176, C1007R;R1008K;Q1011V)
# Summary of the method: as §1
sequence,measurement,setting,value
GGCUAGAACUAGUGGAUCCCCCGGCGCCCGGCGGCUCGAGCCCGGGUAAGGGUAAAUAGUCUGCAUGCCGCCGGGCGCCAUGCCUGCAGGUCGACUCUAGAAAACAUG,binding signal,PUM1 PUF domain R8-CWR,2.72 log2 enrichment (interaction score)
same,binding signal,PUM1 PUF domain R8-KYV,3.44 log2 enrichment (interaction score)
GGCUAGAACUAGUGGAUCCCCCGGCGCCCGGCGGCUCGAGCCCGGGUAAGUGUAAAUGGUCUGCAUGCCGCCGGGCGCCAUGCCUGCAGGUCGACUCUAGAAAACAUG,binding signal,PUM1 PUF domain R1-RRV,1.17 log2 enrichment (interaction score)
GGCUAGAACUAGUGGAUCCCCCGGCGCCCGGCGGCUCGAGCCCGGGUAAGUGUAAGUAGUCUGCAUGCCGCCGGGCGCCAUGCCUGCAGGUCGACUCUAGAAAACAUG,binding signal,PUM1 PUF domain R3-MRA,5.2 log2 enrichment (interaction score)
GGCUAGAACUAGUGGAUCCCCCGGCGCCCGGCGGCUCGAGCCCGGGUAAGUGUAAAAAGUCUGCAUGCCGCCGGGCGCCAUGCCUGCAGGUCGACUCUAGAAAACAUG,binding signal,PUM1 PUF domain R2-SWW,3.5 log2 enrichment (interaction score)
GGCUAGAACUAGUGGAUCCCCCGGCGCCCGGCGGCUCGAGCCCGGGUAAGUUUAAAUAGUCUGCAUGCCGCCGGGCGCCAUGCCUGCAGGUCGACUCUAGAAAACAUG,binding signal,PUM1 PUF domain R7-VER,3.22 log2 enrichment (interaction score)
GGCUAGAACUAGUGGAUCCCCCGGCGCCCGGCGGCUCGAGCCCGGGUAAGUGUACAUAGUCUGCAUGCCGCCGGGCGCCAUGCCUGCAGGUCGACUCUAGAAAACAUG,binding signal,PUM1 PUF domain R4-MNR,3.28 log2 enrichment (interaction score)
same,binding signal,PUM1 PUF domain R4-PYE,0.65 log2 enrichment (interaction score)
GGCUAGAACUAGUGGAUCCCCCGGCGCCCGGCGGCUCGAGCCCGGGUAAGUGUAUAUAGUCUGCAUGCCGCCGGGCGCCAUGCCUGCAGGUCGACUCUAGAAAACAUG,binding signal,PUM1 PUF domain R4-MNR,4.01 log2 enrichment (interaction score)
same,binding signal,PUM1 PUF domain R4-PYE,4.08 log2 enrichment (interaction score)
GGCUAGAACUAGUGGAUCCCCCGGCGCCCGGCGGCUCGAGCCCGGGUAAGUGUAAAUCGUCUGCAUGCCGCCGGGCGCCAUGCCUGCAGGUCGACUCUAGAAAACAUG,binding signal,PUM1 PUF domain R1-RRV,3.63 log2 enrichment (interaction score)
GGCUAGAACUAGUGGAUCCCCCGGCGCCCGGCGGCUCGAGCCCGGGUAAGUGUAAAUAGUCUGCAUGCCGCCGGGCGCCAUGCCUGCAGGUCGACUCUAGAAAACAUG,binding signal,PUM1 PUF domain R6-KYR,5.19 log2 enrichment (interaction score)
same,binding signal,PUM1 PUF domain R3-VNV,3.12 log2 enrichment (interaction score)
same,binding signal,PUM1 PUF domain R8-CWR,4.45 log2 enrichment (interaction score)
same,binding signal,PUM1 PUF domain R8-KWR,5.93 log2 enrichment (interaction score)
same,binding signal,PUM1 PUF domain R8-KYV,2.77 log2 enrichment (interaction score)
same,binding signal,PUM1 PUF domain R5-LYE,3.07 log2 enrichment (interaction score)
same,binding signal,PUM1 PUF domain R8-EWR,1.16 log2 enrichment (interaction score)
same,binding signal,PUM1 PUF domain R6-GWM,2.52 log2 enrichment (interaction score)
GGCUAGAACUAGUGGAUCCCCCGGCGCCCGGCGGCUCGAGCCCGGGUAAGUGUUAAUAGUCUGCAUGCCGCCGGGCGCCAUGCCUGCAGGUCGACUCUAGAAAACAUG,binding signal,PUM1 PUF domain R5-RAP,0.85 log2 enrichment (interaction score)
same,binding signal,PUM1 PUF domain R5-SGK,2.15 log2 enrichment (interaction score)
same,binding signal,PUM1 PUF domain R5-KSR,2.77 log2 enrichment (interaction score)
GGCUAGAACUAGUGGAUCCCCCGGCGCCCGGCGGCUCGAGCCCGGGUAAGUGUGAAUAGUCUGCAUGCCGCCGGGCGCCAUGCCUGCAGGUCGACUCUAGAAAACAUG,binding signal,PUM1 PUF domain R5-DWH,4.75 log2 enrichment (interaction score)
GGCUAGAACUAGUGGAUCCCCCGGCGCCCGGCGGCUCGAGCCCGGGUAAGCGUAAAUAGUCUGCAUGCCGCCGGGCGCCAUGCCUGCAGGUCGACUCUAGAAAACAUG,binding signal,PUM1 PUF domain R8-KYA,3.04 log2 enrichment (interaction score)
same,binding signal,PUM1 PUF domain R8-CWR,4.31 log2 enrichment (interaction score)
same,binding signal,PUM1 PUF domain R8-KWR,6.68 log2 enrichment (interaction score)
same,binding signal,PUM1 PUF domain R8-KYV,2.16 log2 enrichment (interaction score)
same,binding signal,PUM1 PUF domain R8-EWR,2.45 log2 enrichment (interaction score)
GGCUAGAACUAGUGGAUCCCCCGGCGCCCGGCGGCUCGAGCCCGGGUAAGUGUAAAUUGUCUGCAUGCCGCCGGGCGCCAUGCCUGCAGGUCGACUCUAGAAAACAUG,binding signal,PUM1 PUF domain R1-RRV,3.36 log2 enrichment (interaction score)
GGCUAGAACUAGUGGAUCCCCCGGCGCCCGGCGGCUCGAGCCCGGGUAAGUGUCAAUAGUCUGCAUGCCGCCGGGCGCCAUGCCUGCAGGUCGACUCUAGAAAACAUG,binding signal,PUM1 PUF domain R5-RAP,4.21 log2 enrichment (interaction score)
same,binding signal,PUM1 PUF domain R5-RKV,2.43 log2 enrichment (interaction score)
same,binding signal,PUM1 PUF domain R5-SGK,0.9 log2 enrichment (interaction score)
same,binding signal,PUM1 PUF domain R5-KSR,4.35 log2 enrichment (interaction score)
GGCUAGAACUAGUGGAUCCCCCGGCGCCCGGCGGCUCGAGCCCGGGUAAGUGUAAUUAGUCUGCAUGCCGCCGGGCGCCAUGCCUGCAGGUCGACUCUAGAAAACAUG,binding signal,PUM1 PUF domain R3-MRA,2.68 log2 enrichment (interaction score)
